Assays:
[1] = biological target: T1, Serine/threonine-protein kinase D2 (Homo sapiens) (UniProt Q9BZL6); settings: at 1 µM;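 further: mean value of PRKD2 inhibition, from the GSK PKIS screening panel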
T1 sequence (whole entry): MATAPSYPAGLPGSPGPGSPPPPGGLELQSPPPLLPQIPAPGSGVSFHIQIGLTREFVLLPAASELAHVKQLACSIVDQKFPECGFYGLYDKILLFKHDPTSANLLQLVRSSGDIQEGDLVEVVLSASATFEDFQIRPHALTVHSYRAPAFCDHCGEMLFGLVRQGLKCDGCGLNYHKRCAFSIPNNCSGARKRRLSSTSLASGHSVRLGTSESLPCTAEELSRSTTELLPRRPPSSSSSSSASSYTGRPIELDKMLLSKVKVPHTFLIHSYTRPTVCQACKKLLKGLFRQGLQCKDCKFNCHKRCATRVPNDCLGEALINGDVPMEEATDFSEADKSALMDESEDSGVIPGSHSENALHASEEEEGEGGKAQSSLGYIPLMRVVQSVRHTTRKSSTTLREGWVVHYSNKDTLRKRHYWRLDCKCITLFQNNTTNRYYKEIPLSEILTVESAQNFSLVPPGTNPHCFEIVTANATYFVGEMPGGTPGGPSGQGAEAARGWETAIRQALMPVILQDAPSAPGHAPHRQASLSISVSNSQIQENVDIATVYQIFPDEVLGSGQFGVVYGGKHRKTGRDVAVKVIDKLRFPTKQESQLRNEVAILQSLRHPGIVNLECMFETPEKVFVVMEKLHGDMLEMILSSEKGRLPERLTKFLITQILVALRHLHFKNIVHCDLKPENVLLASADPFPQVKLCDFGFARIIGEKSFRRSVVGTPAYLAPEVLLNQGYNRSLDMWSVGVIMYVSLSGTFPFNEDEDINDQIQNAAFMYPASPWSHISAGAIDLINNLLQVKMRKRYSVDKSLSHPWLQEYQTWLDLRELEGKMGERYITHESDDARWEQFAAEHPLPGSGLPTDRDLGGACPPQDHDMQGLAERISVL

[2] = biological target: T2, Serine/threonine-protein kinase D3 (Homo sapiens) (UniProt O94806); settings: at 0.1 µM
T2 sequence (whole entry): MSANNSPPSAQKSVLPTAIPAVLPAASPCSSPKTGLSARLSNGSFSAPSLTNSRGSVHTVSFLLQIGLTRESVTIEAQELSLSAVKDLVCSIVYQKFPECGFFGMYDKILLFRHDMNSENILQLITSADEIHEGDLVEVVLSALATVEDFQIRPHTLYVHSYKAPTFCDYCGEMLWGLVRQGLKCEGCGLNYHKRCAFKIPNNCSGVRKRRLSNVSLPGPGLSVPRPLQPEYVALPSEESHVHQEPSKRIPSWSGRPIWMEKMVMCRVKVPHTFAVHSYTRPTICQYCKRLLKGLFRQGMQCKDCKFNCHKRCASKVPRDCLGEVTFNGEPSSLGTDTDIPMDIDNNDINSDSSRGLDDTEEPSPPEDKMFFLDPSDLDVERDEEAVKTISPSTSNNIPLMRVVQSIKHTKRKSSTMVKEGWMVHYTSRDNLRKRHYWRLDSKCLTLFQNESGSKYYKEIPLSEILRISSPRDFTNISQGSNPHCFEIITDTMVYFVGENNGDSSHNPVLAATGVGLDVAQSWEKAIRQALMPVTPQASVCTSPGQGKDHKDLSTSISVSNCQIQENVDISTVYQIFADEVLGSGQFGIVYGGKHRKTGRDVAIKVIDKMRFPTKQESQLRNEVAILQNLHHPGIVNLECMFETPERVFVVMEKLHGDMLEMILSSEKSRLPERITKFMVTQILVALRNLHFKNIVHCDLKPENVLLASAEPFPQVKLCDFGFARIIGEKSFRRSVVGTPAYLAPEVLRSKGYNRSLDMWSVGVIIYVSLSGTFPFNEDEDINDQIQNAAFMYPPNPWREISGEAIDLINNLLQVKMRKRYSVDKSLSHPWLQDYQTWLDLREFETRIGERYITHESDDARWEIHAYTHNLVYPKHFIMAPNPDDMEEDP

[3] = biological target: T2, Serine/threonine-protein kinase D3 (Homo sapiens); settings: at 1 µM
[4] = biological target: T3, cGMP-dependent protein kinase 1 (Homo sapiens) (UniProt Q13976); settings: at 0.1 µM
T3 sequence (whole entry): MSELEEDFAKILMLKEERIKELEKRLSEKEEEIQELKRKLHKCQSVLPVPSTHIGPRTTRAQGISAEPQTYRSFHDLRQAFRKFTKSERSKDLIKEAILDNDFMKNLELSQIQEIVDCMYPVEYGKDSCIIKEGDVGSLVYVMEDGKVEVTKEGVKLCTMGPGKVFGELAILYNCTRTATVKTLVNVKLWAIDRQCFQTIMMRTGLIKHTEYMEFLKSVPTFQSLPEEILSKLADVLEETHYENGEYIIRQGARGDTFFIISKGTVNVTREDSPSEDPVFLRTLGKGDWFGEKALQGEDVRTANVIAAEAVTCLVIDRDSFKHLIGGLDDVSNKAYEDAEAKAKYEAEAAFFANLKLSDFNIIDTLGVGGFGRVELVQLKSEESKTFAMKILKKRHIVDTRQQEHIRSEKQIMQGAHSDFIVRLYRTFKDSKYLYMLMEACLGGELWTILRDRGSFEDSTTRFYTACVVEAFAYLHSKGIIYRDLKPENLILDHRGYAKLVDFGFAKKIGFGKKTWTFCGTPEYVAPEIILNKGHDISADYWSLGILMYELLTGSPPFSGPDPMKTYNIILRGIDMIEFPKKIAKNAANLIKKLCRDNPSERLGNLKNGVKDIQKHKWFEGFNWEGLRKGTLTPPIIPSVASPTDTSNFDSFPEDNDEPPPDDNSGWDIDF

[5] = biological target: T3, cGMP-dependent protein kinase 1 (Homo sapiens); settings: at 1 µM
[6] = biological target: T4, cGMP-dependent protein kinase 2 (Homo sapiens) (UniProt Q13237); settings: at 0.1 µM
T4 sequence (whole entry): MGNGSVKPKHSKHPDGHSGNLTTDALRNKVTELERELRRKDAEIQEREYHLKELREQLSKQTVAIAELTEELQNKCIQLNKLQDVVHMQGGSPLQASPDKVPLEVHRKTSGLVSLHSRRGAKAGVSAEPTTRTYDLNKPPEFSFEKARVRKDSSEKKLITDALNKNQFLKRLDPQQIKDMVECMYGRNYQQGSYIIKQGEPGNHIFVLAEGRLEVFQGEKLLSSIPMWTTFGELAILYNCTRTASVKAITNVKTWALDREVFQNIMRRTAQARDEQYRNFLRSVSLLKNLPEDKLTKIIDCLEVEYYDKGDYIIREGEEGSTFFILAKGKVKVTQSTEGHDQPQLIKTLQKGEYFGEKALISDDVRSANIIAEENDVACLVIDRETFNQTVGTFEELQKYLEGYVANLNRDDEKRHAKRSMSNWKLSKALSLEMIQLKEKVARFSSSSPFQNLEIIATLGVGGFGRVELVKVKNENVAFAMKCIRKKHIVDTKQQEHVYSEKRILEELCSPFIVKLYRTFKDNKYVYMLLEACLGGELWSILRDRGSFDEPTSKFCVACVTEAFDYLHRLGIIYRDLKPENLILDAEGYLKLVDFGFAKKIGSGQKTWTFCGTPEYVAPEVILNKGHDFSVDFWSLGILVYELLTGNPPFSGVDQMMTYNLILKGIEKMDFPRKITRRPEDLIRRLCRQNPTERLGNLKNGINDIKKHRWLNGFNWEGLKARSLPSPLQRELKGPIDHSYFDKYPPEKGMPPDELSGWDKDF

[7] = biological target: T4, cGMP-dependent protein kinase 2 (Homo sapiens); settings: at 1 µM
[8] = biological target: T5, cAMP-dependent protein kinase catalytic subunit PRKX (Homo sapiens) (UniProt P51817); settings: at 0.1 µM
T5 sequence (whole entry): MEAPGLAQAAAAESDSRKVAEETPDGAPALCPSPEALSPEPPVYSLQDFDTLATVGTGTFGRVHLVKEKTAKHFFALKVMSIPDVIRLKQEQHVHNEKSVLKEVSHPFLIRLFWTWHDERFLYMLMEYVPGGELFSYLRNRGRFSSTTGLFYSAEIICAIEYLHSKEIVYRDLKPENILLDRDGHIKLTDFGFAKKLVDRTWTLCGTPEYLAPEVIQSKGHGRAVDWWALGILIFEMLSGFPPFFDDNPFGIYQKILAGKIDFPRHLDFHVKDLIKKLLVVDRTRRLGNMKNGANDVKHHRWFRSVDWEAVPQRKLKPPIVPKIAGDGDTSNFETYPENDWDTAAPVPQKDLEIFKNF

[9] = biological target: T5, cAMP-dependent protein kinase catalytic subunit PRKX (Homo sapiens); settings: at 1 µM
[10] = biological target: Rho-associated protein kinase 1 (Homo sapiens) (UniProt Q13464); settings: at 0.1 µM
Chain of Rho-associated protein kinase 1 (Homo sapiens) (Q13464 2-1354 limits assumed): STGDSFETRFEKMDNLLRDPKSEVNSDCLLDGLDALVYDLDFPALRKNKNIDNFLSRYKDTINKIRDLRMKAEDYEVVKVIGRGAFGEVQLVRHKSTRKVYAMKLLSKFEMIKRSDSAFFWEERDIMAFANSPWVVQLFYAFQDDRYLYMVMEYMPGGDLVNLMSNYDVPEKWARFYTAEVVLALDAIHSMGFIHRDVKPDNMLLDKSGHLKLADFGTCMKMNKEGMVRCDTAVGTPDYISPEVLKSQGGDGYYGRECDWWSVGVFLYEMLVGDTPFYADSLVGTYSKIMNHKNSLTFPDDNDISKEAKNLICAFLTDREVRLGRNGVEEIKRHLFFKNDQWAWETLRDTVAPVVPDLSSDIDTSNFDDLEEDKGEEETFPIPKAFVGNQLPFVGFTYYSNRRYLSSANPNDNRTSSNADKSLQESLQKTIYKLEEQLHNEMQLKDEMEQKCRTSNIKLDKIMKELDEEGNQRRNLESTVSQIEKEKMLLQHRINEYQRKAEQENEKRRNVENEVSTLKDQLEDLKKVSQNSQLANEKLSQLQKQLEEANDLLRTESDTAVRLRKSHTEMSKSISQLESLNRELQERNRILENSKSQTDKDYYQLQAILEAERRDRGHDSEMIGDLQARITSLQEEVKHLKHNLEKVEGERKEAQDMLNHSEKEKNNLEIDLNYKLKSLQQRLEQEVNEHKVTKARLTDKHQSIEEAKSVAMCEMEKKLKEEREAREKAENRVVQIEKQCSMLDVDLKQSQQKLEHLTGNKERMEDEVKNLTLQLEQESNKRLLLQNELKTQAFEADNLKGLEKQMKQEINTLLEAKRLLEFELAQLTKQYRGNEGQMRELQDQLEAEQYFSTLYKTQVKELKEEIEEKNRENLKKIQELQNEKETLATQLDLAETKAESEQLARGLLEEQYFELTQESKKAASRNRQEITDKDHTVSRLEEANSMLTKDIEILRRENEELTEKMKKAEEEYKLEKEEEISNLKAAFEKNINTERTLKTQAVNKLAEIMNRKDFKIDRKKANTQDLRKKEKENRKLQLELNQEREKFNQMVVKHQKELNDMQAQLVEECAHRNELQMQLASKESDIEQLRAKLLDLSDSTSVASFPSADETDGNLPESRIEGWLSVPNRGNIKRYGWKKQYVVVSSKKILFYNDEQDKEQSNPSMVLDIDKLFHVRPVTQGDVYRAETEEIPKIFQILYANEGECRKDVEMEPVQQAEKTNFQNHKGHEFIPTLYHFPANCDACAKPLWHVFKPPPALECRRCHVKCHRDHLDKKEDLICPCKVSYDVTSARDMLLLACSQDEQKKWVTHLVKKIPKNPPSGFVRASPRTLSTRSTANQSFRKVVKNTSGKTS

[11] = biological target: Rho-associated protein kinase 1 (Homo sapiens) (UniProt Q13464); settings: at 1 µM
[12] = biological target: Rho-associated protein kinase 2 (Homo sapiens) (UniProt O75116); settings: at 0.1 µM
Chain of Rho-associated protein kinase 2 (Homo sapiens) (O75116 whole entry, looked up): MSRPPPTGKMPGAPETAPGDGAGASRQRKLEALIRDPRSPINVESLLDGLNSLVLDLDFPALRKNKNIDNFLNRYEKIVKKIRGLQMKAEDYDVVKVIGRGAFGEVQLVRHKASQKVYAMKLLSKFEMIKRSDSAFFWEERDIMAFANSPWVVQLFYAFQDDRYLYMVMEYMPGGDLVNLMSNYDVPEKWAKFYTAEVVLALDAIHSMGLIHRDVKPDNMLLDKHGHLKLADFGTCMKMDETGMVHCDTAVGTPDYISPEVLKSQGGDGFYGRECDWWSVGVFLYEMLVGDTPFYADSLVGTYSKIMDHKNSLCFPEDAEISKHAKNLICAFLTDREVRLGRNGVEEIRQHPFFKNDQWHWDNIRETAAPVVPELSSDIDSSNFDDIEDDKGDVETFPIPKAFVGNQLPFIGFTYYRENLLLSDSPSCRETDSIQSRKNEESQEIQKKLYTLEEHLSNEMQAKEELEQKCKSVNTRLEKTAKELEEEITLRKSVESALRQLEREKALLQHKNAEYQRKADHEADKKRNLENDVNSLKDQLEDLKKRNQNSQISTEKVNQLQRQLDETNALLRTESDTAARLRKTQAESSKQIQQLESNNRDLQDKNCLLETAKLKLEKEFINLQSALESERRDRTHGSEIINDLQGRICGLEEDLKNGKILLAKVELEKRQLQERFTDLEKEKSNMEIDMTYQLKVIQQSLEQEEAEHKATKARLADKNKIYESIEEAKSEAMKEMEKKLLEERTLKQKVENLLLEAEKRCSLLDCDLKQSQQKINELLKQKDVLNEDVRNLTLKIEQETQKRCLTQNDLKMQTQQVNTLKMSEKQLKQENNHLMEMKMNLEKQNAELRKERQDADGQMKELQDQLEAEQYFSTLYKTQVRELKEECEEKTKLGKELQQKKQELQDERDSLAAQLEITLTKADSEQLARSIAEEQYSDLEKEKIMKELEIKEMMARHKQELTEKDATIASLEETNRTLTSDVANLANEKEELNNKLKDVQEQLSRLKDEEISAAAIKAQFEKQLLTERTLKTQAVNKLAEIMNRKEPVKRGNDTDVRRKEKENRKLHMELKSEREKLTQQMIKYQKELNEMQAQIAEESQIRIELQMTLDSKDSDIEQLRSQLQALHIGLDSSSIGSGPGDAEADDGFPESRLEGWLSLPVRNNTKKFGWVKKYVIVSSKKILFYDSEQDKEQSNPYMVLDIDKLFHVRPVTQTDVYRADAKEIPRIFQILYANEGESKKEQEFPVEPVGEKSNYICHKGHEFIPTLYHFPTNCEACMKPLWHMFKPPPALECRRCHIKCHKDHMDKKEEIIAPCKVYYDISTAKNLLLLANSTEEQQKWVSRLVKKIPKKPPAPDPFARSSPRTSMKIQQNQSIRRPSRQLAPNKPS

[13] = biological target: Rho-associated protein kinase 2 (Homo sapiens) (UniProt O75116); settings: at 1 µM
[14] = biological target: Ribosomal protein S6 kinase alpha-1 (Homo sapiens) (UniProt Q15418); settings: at 0.1 µM
Chain of Ribosomal protein S6 kinase alpha-1 (Homo sapiens) (Q15418 whole entry): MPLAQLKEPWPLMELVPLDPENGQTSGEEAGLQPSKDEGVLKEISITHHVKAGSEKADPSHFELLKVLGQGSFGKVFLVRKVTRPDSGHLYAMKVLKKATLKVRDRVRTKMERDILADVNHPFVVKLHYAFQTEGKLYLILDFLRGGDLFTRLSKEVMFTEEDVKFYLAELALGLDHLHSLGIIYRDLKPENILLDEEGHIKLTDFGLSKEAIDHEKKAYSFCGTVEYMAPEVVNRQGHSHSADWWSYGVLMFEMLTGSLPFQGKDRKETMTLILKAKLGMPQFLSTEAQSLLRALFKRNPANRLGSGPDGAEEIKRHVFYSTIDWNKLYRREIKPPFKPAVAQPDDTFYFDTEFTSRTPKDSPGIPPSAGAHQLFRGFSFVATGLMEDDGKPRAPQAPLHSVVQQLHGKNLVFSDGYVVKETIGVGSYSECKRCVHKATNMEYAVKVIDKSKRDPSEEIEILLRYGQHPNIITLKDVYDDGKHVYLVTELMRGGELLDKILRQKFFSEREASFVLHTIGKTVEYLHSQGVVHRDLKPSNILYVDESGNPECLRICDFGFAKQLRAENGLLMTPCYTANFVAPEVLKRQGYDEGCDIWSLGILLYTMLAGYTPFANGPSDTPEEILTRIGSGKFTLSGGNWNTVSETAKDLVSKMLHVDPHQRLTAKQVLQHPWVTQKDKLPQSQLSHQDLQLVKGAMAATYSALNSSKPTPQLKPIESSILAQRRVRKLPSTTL

[15] = biological target: Ribosomal protein S6 kinase alpha-1 (Homo sapiens) (UniProt Q15418); settings: at 1 µM
[16] = biological target: Ribosomal protein S6 kinase alpha-3 (Homo sapiens) (UniProt P51812); settings: at 0.1 µM
Chain of Ribosomal protein S6 kinase alpha-3 (Homo sapiens) (P51812 whole entry): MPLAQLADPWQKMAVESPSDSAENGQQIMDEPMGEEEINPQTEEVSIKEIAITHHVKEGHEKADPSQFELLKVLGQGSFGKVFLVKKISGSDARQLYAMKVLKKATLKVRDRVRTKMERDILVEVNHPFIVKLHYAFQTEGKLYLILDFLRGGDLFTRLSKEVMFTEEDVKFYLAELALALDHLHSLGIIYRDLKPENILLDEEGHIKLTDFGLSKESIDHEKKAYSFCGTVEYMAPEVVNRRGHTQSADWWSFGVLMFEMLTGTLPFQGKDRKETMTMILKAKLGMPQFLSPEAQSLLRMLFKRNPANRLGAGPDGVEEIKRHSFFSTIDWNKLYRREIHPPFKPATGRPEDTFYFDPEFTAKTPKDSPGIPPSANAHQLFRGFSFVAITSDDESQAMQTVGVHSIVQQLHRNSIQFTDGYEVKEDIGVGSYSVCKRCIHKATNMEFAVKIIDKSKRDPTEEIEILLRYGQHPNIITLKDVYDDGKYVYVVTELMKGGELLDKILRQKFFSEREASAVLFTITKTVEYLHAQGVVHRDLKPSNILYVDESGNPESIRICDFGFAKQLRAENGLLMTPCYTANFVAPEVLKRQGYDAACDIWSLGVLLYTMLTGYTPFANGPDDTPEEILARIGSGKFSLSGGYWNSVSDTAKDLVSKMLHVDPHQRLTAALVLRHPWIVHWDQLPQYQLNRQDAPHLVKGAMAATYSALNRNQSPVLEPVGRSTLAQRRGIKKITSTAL

[17] = biological target: Ribosomal protein S6 kinase alpha-3 (Homo sapiens) (UniProt P51812); settings: at 1 µM
[18] = biological target: Ribosomal protein S6 kinase alpha-2 (Homo sapiens) (UniProt Q15349); settings: at 0.1 µM
[19] = biological target: Ribosomal protein S6 kinase alpha-2 (Homo sapiens) (UniProt Q15349); settings: at 1 µM
[20] = biological target: Ribosomal protein S6 kinase alpha-6 (Homo sapiens) (UniProt Q9UK32); settings: at 0.1 µM;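 further: reported value is the mean inhibition of RSK4, from the GSK PKIS kinase inhibitor screen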
Chain of Ribosomal protein S6 kinase alpha-6 (Homo sapiens) (Q9UK32 whole entry): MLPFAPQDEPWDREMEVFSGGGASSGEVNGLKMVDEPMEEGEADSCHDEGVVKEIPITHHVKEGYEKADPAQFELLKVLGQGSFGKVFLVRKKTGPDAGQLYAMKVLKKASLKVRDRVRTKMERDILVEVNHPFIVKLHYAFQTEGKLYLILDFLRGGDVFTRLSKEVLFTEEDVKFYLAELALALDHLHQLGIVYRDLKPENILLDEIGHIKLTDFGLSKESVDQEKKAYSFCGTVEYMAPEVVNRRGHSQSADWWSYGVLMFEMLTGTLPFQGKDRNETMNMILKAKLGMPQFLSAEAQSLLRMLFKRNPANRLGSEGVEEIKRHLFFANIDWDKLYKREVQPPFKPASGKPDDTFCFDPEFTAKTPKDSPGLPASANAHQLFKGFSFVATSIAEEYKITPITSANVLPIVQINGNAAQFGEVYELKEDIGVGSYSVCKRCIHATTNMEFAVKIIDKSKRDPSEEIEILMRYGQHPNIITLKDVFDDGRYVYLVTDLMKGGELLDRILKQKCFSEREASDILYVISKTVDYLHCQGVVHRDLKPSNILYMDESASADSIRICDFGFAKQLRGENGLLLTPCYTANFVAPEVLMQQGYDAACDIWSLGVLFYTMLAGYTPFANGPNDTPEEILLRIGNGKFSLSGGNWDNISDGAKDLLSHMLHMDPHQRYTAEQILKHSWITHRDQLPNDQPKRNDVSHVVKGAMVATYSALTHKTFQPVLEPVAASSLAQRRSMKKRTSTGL

SMILES	inhibition [1] [%]	inhibition [2] [%]	inhibition [3] [%]	inhibition [4] [%]	inhibition [5] [%]	inhibition [6] [%]	inhibition [7] [%]	inhibition [8] [%]	inhibition [9] [%]	inhibition [10] [%]	inhibition [11] [%]	inhibition [12] [%]	inhibition [13] [%]	inhibition [14] [%]	inhibition [15] [%]	inhibition [16] [%]	inhibition [17] [%]	inhibition [18] [%]	inhibition [19] [%]	inhibition [20] [%]
N#Cc1cccc(Nc2nccc(-c3cnn4ncccc34)n2)c1	46.8	10.5	54.9	10.8	50.2	4.14	25.9	1.47	2.66	1.39	5.33	3.28	12.4	2.54	7.07	0.17	4.03	2.01	4.16	1.51
CCOc1nccc2c1nc(-c1nonc1N)n2CC	1.39	3.3	2.21	4.09	5.91	8.5	43.1	3.1	2.76	2.91	10.8	4.9	23.1	5.34	30	3.74	17.1	5.7	27.9	1.8
Cc1cc(O)cc(C)c1/C=C/c1cncc(C(=O)N(C)C)c1	2.05	6.37	3	2.65	3.73	1.74	3.78	1.77	0.5	0.55	1.38	1.81	3.8	1.88	3.54	1.25	2.65	0.28	2.22	1.12
